Assay results taken from PubChem BioAssay AID1159580 (chemical genetic matrix, 2015).
Among all 5,500 compounds or so, about 2,000 (36%) were called active. Roughly 18% stayed inconclusive and do not appear here. Rule as the data show it: active = normalized growth mostly below about 0.91 (no sharp cut-off); inconclusive = no clear call, values can overlap the other calls; inactive = mostly above about 0.92. The list shows a part of the results.

Assay: chemical genetic growth profiling, strain panel (AID 1159580);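 also: tested at 20 µM; growth read once vehicle control cultures reached saturation at 30 °C; 1 = growth at the plate median or of vehicle wells; lower values mean less growth of the strain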
Details: S. cerevisiae deletion strains, growth OD

Measured: normalized growth

C/C=C(/C)C(=O)O[C@@H]1Cc2c(ccc3ccc(=O)oc23)OC1(C)C
inactive: locus YBR021W, strain FUR4, hits give low values 1.08 | locus YBR229C, strain ROT2, hits give low values 0.984 | locus YCL029C, strain bik1, hits give low values 1.01 | locus YDL035C, strain GPR1, hits give low values 0.974 | locus YDL074C, strain BRE1, hits give low values 0.976 | locus YDL101C, strain DUN1, hits give low values 1.01 | locus YDL134C, strain PPH21, hits give low values 0.947 | locus YDL185W, strain tfp1, hits give low values 1.01 | locus YDL192W, strain arf1, hits give low values 0.977 | locus YDR101C, strain arx1, hits give low values 1.03 | locus YDR150W, strain NUM1, hits give low values 0.934 | locus YDR162C, strain NBP2, hits give low values 0.927 | locus YDR318W, strain mcm21, hits give low values 0.962 | locus YDR388W, hits give low values 0.996 | locus YDR502C, strain sam2, hits give low values 1.03 | locus YEL061C, strain CIN8, hits give low values 0.95 | locus YER110C, hits give low values 1 | locus YER155C, strain BEM2, hits give low values 1 | locus YER167W, strain BCK2, hits give low values 0.978 | locus YGL078C, strain dbp3, hits give low values 0.991 | locus YGL086W, strain mad1, hits give low values 1.02 | locus YGL248W, strain PDE1, hits give low values 0.966 | locus YGR078C, strain PAC10, hits give low values 0.987 | locus YGR135W, strain pre9, hits give low values 0.97 | locus YGR252W, strain gcn5, hits give low values 1.05 | locus YHR030C, strain SLT2, hits give low values 0.992 | locus YHR079C, strain IRE1 (second series), hits give low values 0.987 | locus YHR094C, strain hxt1, hits give low values 0.989 | locus YHR129C, strain ARP1, hits give low values 0.973 | locus YHR200W, strain rpn10, hits give low values 1.01 | locus YIL066C, strain RNR3, hits give low values 0.979 | locus YIL073C, strain SPO22, hits give low values 0.96 | locus YIL125W, strain kgd1, hits give low values 1 | locus YIR030C, strain dcg1, hits give low values 0.989 | locus YJL095W, strain BCK1, hits give low values 0.937 | locus YJL134W, strain LCB3, hits give low values 0.985 | locus YJL168C, strain set2, hits give low values 1 | locus YJL187C, strain SWE1 (second series), hits give low values 0.984 | locus YJR043C, strain POL32, hits give low values 1.01 | locus YJR075W, strain HOC1, hits give low values 0.99 | locus YKL009W, strain mrt4, hits give low values 0.987 | locus YKL068W, hits give low values 0.983 | locus YKL085W, strain MDH1 (second series), hits give low values 0.978 | locus YKL085W, strain MDH1, hits give low values 0.978 | locus YKL190W, strain CNB1, hits give low values 0.935 | locus YKR001C, strain vps1, hits give low values 0.998 | locus YLR039C, strain RIC1, hits give low values 0.792 | locus YLR058C, strain SHM2, hits give low values 0.97 | locus YLR102C, strain apc9, hits give low values 0.99 | locus YLR262C, strain YPT6, hits give low values 0.761 | locus YLR268W, strain sec22, hits give low values 1 | locus YLR330W, strain CHS5, hits give low values 0.989 | locus YLR342W, strain FKS1 (second series), hits give low values 0.987 | locus YLR371W, strain rom2, hits give low values 1 | locus YLR418C, strain cdc73, hits give low values 1.06 | locus YML016C, strain PPZ1, hits give low values 0.987 | locus YML032C, strain rad52, hits give low values 0.969 | locus YML124C, strain tub3, hits give low values 0.982 | locus YMR078C, strain ctf18, hits give low values 0.985 | locus YMR223W, strain ubp8, hits give low values 0.974 | locus YMR307W, strain GAS1, hits give low values 0.716 | locus YNL067W, strain RPL9B, hits give low values 0.951 | locus YNL153C, strain GIM3, hits give low values 0.996 | locus YNL233W, strain BNI4, hits give low values 1 | locus YNL250W, strain rad50, hits give low values 0.981 | locus YNL271C, strain bni1, hits give low values 0.989 | locus YNL298W, strain CLA4, hits give low values 0.984 | locus YNL307C, strain MCK1, hits give low values 1 | locus YNR052C, strain pop2, hits give low values 0.915 | locus YOL012C, strain htz1 0.999 | locus YOL147C, strain pex11, hits give low values 0.99 | locus YOR061W, strain CKA2, hits give low values 0.974 | locus YOR069W, strain VPS5, hits give low values 0.975 | locus YOR136W, strain idh2, hits give low values 1.03 | locus YOR144C, strain elg1, hits give low values 0.992 | locus YOR184W, strain ser1, hits give low values 0.932 | locus YOR316C, strain cot1, hits give low values 0.987 | locus YPL241C, strain CIN2, hits give low values 0.953 | locus YPR119W, strain clb2, hits give low values 0.976 | locus YPR141C, strain kar3, hits give low values 0.981 | locus YPR163C, strain tif3, hits give low values 0.987 | locus YPR167C, strain met16, hits give low values 0.98 | strain wtn01, hits give low values 1.04
